Measured values taken from PubChem BioAssay AID2685 (National Center for Advancing Translational Sciences (NCATS), 2010).
Hit rate of the full screen: of about 320,000 compounds, about 2,100 (0.66%) were called active. Inconclusive results (about 53%) are left out. Calls follow the shape of the dose curve; as a rule, active = well fitted inhibition curve with a large enough effect in the signal ratio, with a control signal flat (not every such curve was filed as active); inconclusive = small, poorly fitted or top-dose-only effect, or effect the other way, or a change in a side signal; inactive = flat fitted curve, though single readings scatter; the % refers to the signal ratio. The full list was thinned out, with actives kept by preference.

test: qHTS Assay for Lipid Storage Modulators in Drosophila S3 Cells; details: BODIPY lipid droplet fluorescence, 18-24 h, cells fed with added oleic acid; cell number change: measured here: cell count max response; series mostly up to 46.1 µM; lipid storage change, negative = inhibition: at the top concentration;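 as to cell number change: cells counted by Cell Tracker Red CMTPX staining in the red channel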; as to lipid storage change, negative = inhibition: % is scaled to controls: 0 for no effect and ±100 for the full control effect
Procedure, shortened: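 Laser-scanning cytometry quantifies lipid droplet accumulation (500–530 nm total intensity; droplet/cell object ratio) in oleic acid-fed (400 uM added) Drosophila S3 cells treated with a concentration series. 20 uM Triacsin C defined 100% inhibition.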
Potency is read from the fitted curve at half-maximal effect.

SMILES | lipid storage change, negative = inhibition | cell number change [%] | outcome | Potency
CC1CC(NC(=O)c2cc3c(=O)n4ccccc4nc3n2C)CC(C)(C)C1 (stereo unspecified) | – | 3.3 | – | 18.4 µM (active)
O=C(/C=C/c1ccccc1[N+](=O)[O-])NCCN1C(=O)S/C(=C\c2ccc(F)cc2)C1=O | – | -11.5 | inactive | –
CC(=O)Nc1ccc(C(=O)OCC(=O)N2CCC(Cc3ccccc3)CC2)cc1 | – | -6.23 | – | 2.91 µM (active)
O=C(Nc1ccncc1)OCc1ccccc1 | – | -15 | inactive | –
COc1ccc(-c2onc3ccc(Cl)cc23)cc1 | – | – | inactive | –
CCCSc1nnc(NC(=O)CSc2nc3[nH]c(=O)cc(O)c3s2)s1 | -8.42% (inactive) | -1.41 | – | –
CC(C)(C)NC(=O)/C=C/c1cccc(C(F)(F)F)c1 | 23.9% (inactive) | -3.06 | – | –
CCOc1ccc(N2C(=O)c3cccnc3C2=O)cc1 | 12.3% (inactive) | -11.4 | – | –
CCC(C)(C)NC(=O)C(c1ccc(F)cc1)N(CCOC)C(=O)CCC(=O)Nc1nccs1 (stereo unspecified) | – | 3.04 | – | 14.6 µM (active)
CN(Cc1ccccc1)C(=O)COC(=O)c1ccccc1Nc1ccccc1 | – | -9.93 | inactive | –
COc1ccc(C(=O)O)cc1S(=O)(=O)Nc1cccc(C(F)(F)F)c1 | – | -15.9 | – | 29.1 µM (active)
COC(=O)C1=C(C)C(c2cccs2)NC(=O)N1C (stereo unspecified) | 2.46% (inactive) | 10.6 | – | –
O=C(NC1=NCCS1)c1ccccc1Cl | 16.7% (inactive) | -14.3 | – | –
Cn1c(NC(=O)/C=C\c2ccccc2)cc(=O)n(C)c1=O | 2.84% (inactive) | -2.62 | – | –
CCCCC(C(=O)N/N=C/c1ccccn1)C(=O)N/N=C/c1ccccn1 | 15.9% (inactive) | 2.01 | – | –
Cc1ccc(S(=O)(=O)N2CCN(C(=O)CSc3ncn[nH]3)CC2)cc1 | – | 5.31 | – | 16.4 µM (active)
CCc1nn(C(CC)C(=O)NCc2cccs2)c(=O)c2cc3occc3n12 (stereo unspecified) | – | -4.96 | inactive | –
CC(=O)N1C(=O)CC(C)N(C(C)=O)c2ccc([N+](=O)[O-])cc21 (stereo unspecified) | 2.55% (inactive) | 1.88 | – | –
CCOC(=O)C1CCCN(C(=O)c2cc3ncc(Br)cn3n2)C1 (stereo unspecified) | – | 5.95 | inactive | –
Cc1cc(NC(C)C)n2c(nc3ccccc32)c1C#N | – | -88.9 | – | 16.4 µM (active)
CN1CCN(C(=O)C(=O)c2cn(CC(=O)N3CCCC3)c3ccccc23)CC1 | -2.97% (inactive) | -8.67 | – | –
COc1cc(OC)cc(C(=O)NCC(=O)OCC(=O)NC(C)(C)C)c1 | -3.37% (inactive) | 16.7 | – | –
COc1ccc(C(=O)N2CCN(Cc3cc(OC)ccc3OC)CC2)cc1 | -14.3% (inactive) | -3.67 | – | –
O=C1C2C3c4ccccc4C(c4ccccc43)C2C(=O)N1/N=C/c1cccc(O)c1 (stereo unspecified) | 3.58% (inactive) | 9.29 | – | –

SMILES | lipid storage change, negative = inhibition | cell number change [%] | outcome | Potency
COc1ccc2oc(CS(=O)c3ccccc3)c(C(=O)O)c2c1 (stereo unspecified) | 12.5% (inactive) | 13.2 | – | –
CC1CCN(C(=O)CN(Cc2ccc(F)cc2)S(C)(=O)=O)CC1 | – | -15.4 | inactive | –
Cc1[nH]c2ccccc2c1/C=N/NC(=O)c1cc(C(C)C)[nH]n1 | -1.1% (inactive) | 17.7 | – | –
CCOc1ccc(S(=O)(=O)Nc2cccc(C(=O)N3CCN(c4ccc(OC)cc4)CC3)c2)cc1 | 6.02% (inactive) | -10.3 | – | –
O=c1c(Cl)c(NCc2ccco2)cnn1C12CC3CC(CC(C3)C1)C2 | -19% (inactive) | -8.21 | – | –
COc1cccc2c1OC1(C)CC2NC(=O)N1c1cccc(C(=O)N2CCN(c3ccccc3)CC2)c1 (stereo unspecified) | 0.139% (inactive) | 3.44 | – | –
CCOC(=O)C(=O)NNc1ccc(Cl)cc1 | 7.67% (inactive) | 0.213 | – | –
CC(=O)c1sc2nsc(SCCN3CCCC3)c2c1N | -4.12% (inactive) | 7.13 | – | –
CCN=C1SC(CC(=O)NC(C)c2ccccc2)C(=O)N1CC (stereo unspecified) | -3.35% (inactive) | 8.53 | – | –
CC(C)C[C@H](NC(=O)C1(c2ccccc2)CCN(C(=O)[C@H]2CSCN2C(=O)OC(C)(C)C)CC1)C(=O)O | -0.167% (inactive) | – | – | –
COc1ccc(C2=NOC(C(=O)Nc3ccc4c(c3)OCO4)C2)cc1 (stereo unspecified) | – | 14.2 | inactive | –
COc1ccc(-c2[nH]ncc2/C=N/NC(=O)c2ccc(Br)cc2)c(OC)c1 | 15.5% (inactive) | 3.28 | – | –
CCOc1ccccc1N1CC(C(=O)Nc2ccccc2N2CCCC2)CC1=O (stereo unspecified) | 22.4% (inactive) | – | – | –
O=C(Nc1ccc(N2CCOCC2)cc1)C1CCCN(S(=O)(=O)c2cccc(C(F)(F)F)c2)C1 (stereo unspecified) | 9.49% (inactive) | 2.4 | – | –
COc1ccccc1NS(=O)(=O)c1ccc2nc(CCl)[nH]c2c1 | – | -11.7 | – | 0.259 µM (active)
O=C(Nc1ccc(F)cc1)c1cccc(C(=O)Nc2ccc(F)cc2)c1 | – | 22.5 | – | 0.231 µM (active)
COc1ccc(CC(=O)OCC(=O)N2N=C(c3ccccc3)CC2c2ccc(OC)cc2)cc1 (stereo unspecified) | 6.9% (inactive) | 9.3 | – | –
CN(C)S(=O)(=O)c1ccc(C(=O)Nc2ccc(S(=O)(=O)NC3=NCCCCC3)cc2)cc1 | – | – | inactive | –
O=C1/C(=C\c2ccccc2)CCc2c1[nH]c1ccccc21 | – | – | inactive | –
O=C(Nc1ncccn1)c1ccc([N+](=O)[O-])o1 | – | -11.9 | inactive | –
CS(=O)(=O)N(CC(=O)NCC1CCCO1)c1ccc(F)c(Cl)c1 (stereo unspecified) | – | -13 | – | 14.6 µM (active)
Cc1nnc(NC(=O)c2sc3nc(-c4cccs4)cc(C(F)(F)F)c3c2N)s1 | – | 18.6 | – | 9.2 µM (active)
Cc1ccc(-c2nn(CC(=O)NC(C)c3ccccc3)c(=O)c3ccccc23)cc1 (stereo unspecified) | -5.81% (inactive) | – | – | –
O=C(COC(=O)CCN=C1NS(=O)(=O)c2ccccc21)NNC(=O)c1ccccc1 | -1.99% [at 0.0737 µM] (inactive) | -17.2 | – | –

SMILES | lipid storage change, negative = inhibition | cell number change [%] | outcome | Potency
c1ccc(-c2cn(C[C@H]3CC[C@@H]([C@@H]4CC[C@H](Cn5cc(-c6ccccc6)nn5)O4)O3)nn2)cc1 | -0.0556% (inactive) | -7.49 | – | –
Cc1ccc2nc(SCC(=O)N(C)C3CCS(=O)(=O)C3)[nH]c2c1 (stereo unspecified) | – | 7.53 | – | 1.16 µM (active)
O=C(NCCCN1CCOCC1)C(=O)NCCc1ccccc1 | 0.98% (inactive) | -0.52 | – | –
COc1ccc(-n2ncc3c(NCc4cccnc4)ncnc32)cc1 | -11.6% (inactive) | -6.4 | – | –
Cc1[nH]c(C)c(S(=O)(=O)NCCc2ccccc2)c1C(=O)N1CCCC1 | – | 13.4 | inactive | –
CCC1C(=O)N=C(SCC(=O)Nc2ccccc2)NC1=O (stereo unspecified) | 5.42% (inactive) | 7.84 | – | –
CC1=C(C(=O)N(C)C)C(c2ccc(N3CCOCC3)cc2)NC(=O)N1 (stereo unspecified) | 10.6% (inactive) | – | – | –
CN1C(=O)/C(=C/c2ccccc2Cl)Sc2ccc(C(=O)NCc3cccnc3)cc21 | 9.31% (inactive) | -7.77 | – | –
O=S(=O)(/N=C(/Nc1ccccc1F)c1ccccc1)c1ccccc1 | – | – | inactive | –
COc1ccc(C)cc1N(CC(N)=O)S(=O)(=O)c1ccc(C)cc1 | 3.59% (inactive) | -13.9 | – | –
CC1=C(C(=O)OCC(C)C)[C@]23C(=O)c4ccccc4[C@@]2(O1)OC(N)=C3C#N | 1.93% (inactive) | -12 | – | –
O=C(Nc1ccc(F)cc1)N1CCOCC1 | – | -6.86 | – | 20.6 µM (active)
CC(=O)CCc1oc2ccc(C)cc2c1-c1ccccc1 | 20.7% (inactive) | 1.81 | – | –
Cc1nn(CC(=O)Nc2ccc(S(=O)(=O)N(C)C)cc2)c(C)c1[N+](=O)[O-] | 11.6% (inactive) | 9.05 | – | –
C[C@@H](NC(=O)c1nc[nH]c1C(=O)N[C@@H](Cc1ccccc1)C(=O)OCc1ccccc1)c1ccccc1 | -0.678% (inactive) | -24.1 | – | –
CCN=C1S/C(=C/c2ccc(-c3ccc(Cl)cc3C(=O)O)o2)C(=O)N1CC | -0.481% (inactive) | – | – | –
CCOC(=O)c1[nH]c2ccccc2c1NC(=O)c1nonc1C | – | 103 | – | 2.06 µM (active)
COc1cccc(NC(=O)Nc2ccc3c(c2)nc(C)n3C)c1 | 1.42% (inactive) | -12.3 | – | –
O=C(CN1C(=O)CCC1=O)Nc1cccc(NC(=O)CN2C(=O)CCC2=O)c1 | -8.67% (inactive) | -5.66 | – | –
CCn1c(=O)c(=O)[nH]c2c(=O)oc3ccc(S(=O)(=O)Nc4ccccc4)cc3c21 | – | -26.4 | – | 13 µM (active)
COc1ccccc1-c1nc(S(=O)(=O)c2ccccc2)c(N2CCCCC2)o1 | – | -11.8 | – | 4.11 µM (active)
CC1CCN(Cc2cc(=O)oc3ccc4ccccc4c23)CC1 | 9.37% (inactive) | 16.9 | – | –
COc1ccc(/C=N/N=C2/NC(=O)CC(C(=O)O)S2)cc1 (stereo unspecified) | – | – | inactive | –
CCOC(=O)c1ccccc1NC(=O)C1CCCO1 (stereo unspecified) | 0.203% (inactive) | 2.7 | – | –

SMILES | lipid storage change, negative = inhibition | cell number change [%] | outcome | Potency
COc1ccc(OC)c(NC(=O)NCCCCc2ccccc2)c1 | – | -13.4 | – | 2.91 µM (active)
CCN(CC)CCn1c(=N)n(CCO)c2ccccc21 | – | -11.1 | – | 3.26 µM (active)
CCc1ccccc1N(CC(=O)NCc1ccco1)C(=O)CCC(=O)Nc1nccs1 | – | 6.09 | inactive | –
Cc1ccc(S(=O)(=O)N(C)c2nc3ccccc3[nH]c2=S)cc1 | -4.12% (inactive) | 4.96 | – | –
CCCS(=O)(=O)N1CCC(C(=O)NCC2CCCO2)CC1 (stereo unspecified) | – | – | inactive | –
O=C(NNC(=O)C1CC1)c1cc(Cl)nc2ccccc12 | 12% (inactive) | 13.7 | – | –
Cc1cc(C)n2nc(C(=O)NNC(=O)c3ccccc3)nc2n1 | 9.61% (inactive) | 14 | – | –
COc1cc([N+](=O)[O-])ccc1N1C(=O)C2C3C=CC(C4CC34)C2C1=O (stereo unspecified) | – | -23.6 | inactive | –
CC(OC(=O)C1=Cc2ccccc2OC1)C(=O)NCc1ccco1 (stereo unspecified) | – | – | inactive | –
Cc1ccc(S(=O)(=O)NCCCC(=O)N2CCC(C)CC2)cc1 | – | -15.3 | – | 16.4 µM (active)
O=C(Oc1ccc(=O)n(-c2ccccc2)n1)c1cccc(Cl)c1 | -13.7% (inactive) | -1.38 | – | –
COc1ccc(-c2nc(CS(=O)(=O)CC(=O)NCc3ccccc3Br)c(C)o2)cc1 | – | 11.5 | inactive | –
O=C(Nc1nc2c(F)cc(F)cc2s1)c1ccc2c(c1)OCCO2 | 12.2% (inactive) | 6.09 | – | –
Cc1ccc[n+](/C(=C\C(=C=[N-])C#N)C(=O)c2ccc(Cl)cc2)c1 | 6.04% (inactive) | 18.6 | – | –
O=C(NCCCO)/C(=C\c1cn(-c2ccccc2)nc1-c1cccnc1)NC(=O)c1ccccc1 | 19.7% (inactive) | 19.4 | – | –
CC(C)NC(=O)c1cc2c(C(F)(F)F)nn(C)c2s1 | – | -21.4 | inactive | –
FC(F)(F)c1cccc(-c2ccn3ncnc3n2)c1 | – | 16.1 | inactive | –
O=C(c1ccccc1)N1CCN=C1SCc1ccc([N+](=O)[O-])cc1 | 0.791% (inactive) | 12 | – | –
O=C(CNc1ccc(Br)cc1)c1ccccc1 | 1.32% (inactive) | -10.1 | – | –
CCOc1cc(/C=C/c2cccc[n+]2C)ccc1OCC(=O)Nc1ccc(C)cc1 | – | 2.56 | inactive | –
CCOc1nc(SC(C(C)=O)C(=O)Nc2ccccc2)nc(N(C)C)n1 (stereo unspecified) | 3.93% (inactive) | -9.19 | – | –
Cc1ccc(N(C)S(=O)(=O)c2cccc(C(=O)NCC(c3ccco3)N3CCCC3)c2)cc1 (stereo unspecified) | – | -25.8 | – | 7.31 µM (active)
